D1 agonist – activates the human D1 dopamine receptor | HEK293 T-REx D1 cells, calcium flux, agonist mode | activation, % at 2 µM | 1% of 360,000 active; also: 0% is about no effect
Target sequence (P21728 whole entry, looked up): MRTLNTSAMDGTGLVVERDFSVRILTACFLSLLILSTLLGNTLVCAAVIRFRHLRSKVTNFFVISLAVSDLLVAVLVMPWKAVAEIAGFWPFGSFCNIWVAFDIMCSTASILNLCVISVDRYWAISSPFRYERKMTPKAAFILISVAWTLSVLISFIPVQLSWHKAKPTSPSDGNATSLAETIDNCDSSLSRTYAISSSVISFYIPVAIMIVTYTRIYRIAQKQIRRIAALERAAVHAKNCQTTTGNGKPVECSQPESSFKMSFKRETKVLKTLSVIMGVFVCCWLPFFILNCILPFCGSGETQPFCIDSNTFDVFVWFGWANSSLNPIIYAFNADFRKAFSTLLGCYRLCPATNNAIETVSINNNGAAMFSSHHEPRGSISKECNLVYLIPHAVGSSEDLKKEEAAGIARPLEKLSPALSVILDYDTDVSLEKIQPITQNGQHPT
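Tetracycline-induced HEK293 TREx D1 cells, force-coupled to calcium signalling, were dye-loaded with a no-wash calcium kit. Compound was pin-added after a 10 s baseline. Fluorescence was read kinetically at 1 cycle/s for 180 s, with calcium rises flagged as agonism.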
D1 potentiator – potentiators of human D1 dopamine receptor. P21728. HEK293 TREx D1 cells, calcium flux, dopamine EC20 potentiation. potentiation, % at 10 µM. 0.036% of 360,000 active; in the data active = potentiation above about 30%; also: 0% is about no effect
D1 antagonist – human D1 dopamine receptor antagonism | 3.2% of 360,000 active | activity change, negative = inhibition, % at 10 µM | HEK293 TREx D1 cells, calcium flux, dopamine EC80; active compounds read low; in the data active = activity change below about -30%; also: % is scaled to controls: 0 for no effect and ±100 for the full control effect
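Antagonism measured as reduced calcium response to an EC80 dopamine addition following 180 s compound pre-read; cells were inducible HEK293 Trex D1 plated overnight at 30 C, read kinetically at 1 cycle/sec.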
TRHR enhancer – allosteric enhancers of human TRH receptor | TRHR cells, fluo-8 calcium fluorescence, EC20 TRH enhancement | P34981 | 0.66% of 360,000 active | enhancement, % at 2 µM; in the data active = enhancement above about 30%; also: 0% is about no effect
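TRHR-expressing cells loaded with fluo-8 calcium dye were read kinetically (ex 480/em 530) during compound addition, then stimulated with an EC20 of TRH (10 nM final). Enhancement of the Gq-mediated intracellular calcium response was scored.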
TRHR ag – activates the human TRH receptor; TRHR cells, calcium flux fluo-8, FDSS agonist mode; activation, % at 2 µM; 0.18% of 360,000 active; AID 493084; also: 0% is about no effect
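Steps: seed TRHR cells overnight; add fluo-8 no-wash Ca dye, RT 30 min–1.5 h; record 10 s baseline; pin-transfer compounds; monitor fluorescence 1 cycle/s for the agonist window. Calcium increases flag candidate agonists.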
* hit, by the source's call; . = no result shown. Most compounds without a hit are left out; they make up all but 4.6% or so of the library. Rule as the data show it, unless noted: active = activation above about 30%; inactive = the rest.

SMILES	D1 agonist	D1 potentiator	D1 antagonist	TRHR enhancer	TRHR ag
CCCN1C(=O)/C(=C/c2c(N3CCNC(=O)C3CC(=O)OCC)nc3c(C)cccn3c2=O)SC1=S (stereo unspecified)	216.1*	-1.4	-18.7	6.0	67.6*
O=c1c2cc(NC(=S)NC3CC3)ccc2nc2n1CCCCC2	4.1	-3.5	-38.0*	-5.4	0.4
COc1cccc(-c2noc(C3CCCN(C(=O)CC(C)(C)C)C3)n2)c1 (stereo unspecified)	2.4	-6.5	-66.8*	7.1	-0.1
CCOc1cc(CNCCN2CCOCC2)ccc1OCc1ccccc1Cl	36.7*	-5.0	-22.0	7.4	-3.7
N#C/C(=C/c1ccc(O)cc1)c1nc(-c2ccc(-c3ccccc3)cc2)cs1	2.0	-1.1	-12.0	43.3*	1.7
COc1ccc(C(=O)NNC(=S)NC(=O)C(C)(C)C)cc1	306.0*	-4.1	-34.9*	-10.9	79.3*
CCSC1=N/C(=C\c2ccc(C(=O)O)cc2)C(=O)S1	1.6	-7.7	-18.4	-5.8	0.4
Cn1cccc1/C=N/n1c(-c2ccco2)n[nH]c1=S	-1.1	-4.7	18.6	2.5	0.1
CCOc1ccccc1Nc1ncnc2c1cnn2-c1ccc(C)cc1	-3.0	0.6	-41.0*	-6.1	-0.2
O=C(NCCc1ccccc1)C(=O)NCC(c1cccnc1)N1CCN(c2ccc(F)cc2)CC1 (stereo unspecified)	32.8*	1.4	3.7	0.6	-0.9
C[C@@H](NC(=O)C1(c2ccccc2)CCN(C(=O)OC(C)(C)C)CC1)C(=O)N[C@@H](C(=O)O)c1ccccc1	1.3	-2.8	-51.9*	6.9	-0.6
CC(=O)c1ccc(NC(=O)C[n+]2ccccc2)cc1	1.2	-1.9	-30.5*	18.4	0.0
Cc1ccc(NC(=O)C(NC2CCCc3ccccc32)c2ccccc2)c([N+](=O)[O-])c1 (stereo unspecified)	3.9	1.6	14.7	4.9	0.4
O=C1c2cccc3cccc(c23)C(=O)N1Cc1cccnc1	2.4	-6.0	20.1	2.7	-3.1
Cc1cc(OCC(=O)NNC(=O)c2ccncc2)cc(C)c1Cl	6.7	-6.0	11.8	-1.5	0.0
Cc1ccc(C(=O)N/C(=C\c2cccs2)C(=O)NC2CCCCC2)cc1	1.7	-0.8	4.7	39.9*	0.8
CCC(=O)N1CCc2cc(Br)cc(S(=O)(=O)NCCc3ccccc3Cl)c21	1.9	-0.5	-17.2	-1.5	0.0
CC(=O)Nc1nonc1-c1nnc(SCC(=O)Nc2cc(Cl)ccc2C)n1C	0.5	-1.3	6.4	-6.5	-0.1
CC(=O)Nc1ccc(C)c([N+](=O)[O-])c1	2.4	-0.2	-3.7	-4.4	0.3
Cc1cccc(OCCn2c(SCC(N)=O)nc3ccccc32)c1	16.7	-1.9	6.0	0.3	-0.2
CN(Cc1ccccc1)C(=O)c1cc(-c2cccc(Cl)c2)on1	5.3	2.8	1.0	7.8	2.8
COc1cccc(-n2nc(C(N)=O)c(O)cc2=O)c1	2.2	2.7	-7.6	-3.1	1.1
CCOC(=O)CC(NC(=O)Cn1nnc(-c2ccc(C(F)(F)F)cc2)n1)c1ccc(OC)cc1 (stereo unspecified)	16.8	1.6	-16.0	-11.2	-1.4
COc1ccc(N(CC(=O)NC2CCCC2)C(=O)c2ccc(C)s2)c(OC)c1	2.4	13.9	-21.1	0.8	-0.5
CCOC(=O)c1ccccc1NC(=O)CSc1nc(=O)[nH]c2c1CCCC2	-0.5	-0.7	.	-1.4	-0.4
SMILES	D1 agonist	D1 potentiator	D1 antagonist	TRHR enhancer	TRHR ag
COc1cccc(OC)c1CN1CCCC(C(=O)c2ccccc2SC)C1 (stereo unspecified)	18.1	-4.6	-56.7*	-2.3	-0.5
CCCN(CCC)CCNC(=O)c1cc(Sc2ccc(Cl)cc2)nc2ccccc12	11.1	-3.5	-11.7	6.2	0.3
CC(=O)NN1C(=O)c2ccccc2NC1c1ccccc1O (stereo unspecified)	1.8	9.7	29.4	33.3*	0.3
Cc1cc(C)c(O)c(NC(=S)NC(=O)Cc2ccccc2)c1	33.0*	2.1	-11.4	10.2	7.3
COC(=O)c1ccccc1NC(=O)CSc1ncccn1	4.2	-6.8	5.1	0.3	-0.8
CCCOc1ccc(/C=C/C(=O)Nc2ccc([N+](=O)[O-])cc2)cc1	14.5	-7.4	-42.8*	-1.8	1.4
CC(Sc1ncnc2sc(-c3ccccc3)cc12)C(=O)N1CCNC1=O (stereo unspecified)	12.9	-1.1	-40.7*	0.0	-0.3
CC(C)N(Cc1ccccc1)C(=O)Cn1ncc2c([nH]c3ccccc32)c1=O	-0.9	-3.1	0.4	3.9	0.2
CCOC(=O)C1=C(C)NC(SCC(=O)Nc2cc(C)on2)=C(C#N)C1c1cccs1 (stereo unspecified)	3.3	-6.2	-48.2*	-5.7	-0.3
Cc1cc(C)cc(C(=O)OCC(=O)N2CCCCCC2)c1	-0.3	-10.5	-30.5*	-17.4	-0.2
CCCCN(C(=O)c1ccc2c(c1)NC(=O)CS2)c1ccccc1	10.0	.	-35.9*	-3.0	0.5
O=C1NCCN(Cc2ccc(F)cc2)C1=O	-2.4	-0.8	-40.6*	1.6	0.8
Cn1c(SCc2ccccc2)nc2c1c(=O)[nH]c(=O)n2C	0.2	-4.0	-35.4*	-2.7	0.0
CCCCCCC(=O)N1C/C=C\C(c2ccc(OC)cc2)N(Cc2ccc(F)cc2)C(=O)[C@H]1Cc1ccccc1 (stereo partly specified)	12.5	-1.9	-35.1*	-8.1	2.3
COc1ccc(C(=O)COC(=O)CN2C(=O)C3C4C=CC(C5CC45)C3C2=O)cc1 (stereo unspecified)	9.2	0.2	-32.7*	2.9	0.1
CNC(=O)C1CC(=O)N(CCc2ccc(OC)cc2)C(=Nc2ccc(OC)cc2)S1 (stereo unspecified)	-0.4	-12.8	-2.8	-0.1	0.1
COc1ccc(NC(=O)CCC(=O)N/N=C/c2ccncc2)cc1	1.7	-5.0	-64.0*	0.5	0.9
O=C(Nc1ccccc1)N1CCN(c2cccc(C(F)(F)F)c2)CC1	27.4	-7.5	-33.6*	5.7	2.0
Cc1csc2nc(-c3cccc(NC(=O)c4cccc(F)c4)c3)cn12	-1.1	0.9	3.1	14.5	-0.5
CNS(=O)(=O)c1cccc(C(=O)OCC(=O)/C=C2/N(C)c3ccccc3C2(C)C)c1	18.4	-5.7	-42.9*	5.5	1.5
COc1ccccc1NC(=O)CSc1nnc2c3ccccc3n(C)c2n1	0.3	-5.8	2.2	6.5	-0.6
N#Cc1cccc(C#N)c1Oc1ccc(S(=O)(=O)Nc2ccc(Cl)cc2)cc1	12.2	-3.9	-38.4*	2.2	2.3
COc1ccc(-n2c(SCC(=O)NCc3ccco3)nc3sc4c(c3c2=O)CCN(C)C4)cc1	1.8	3.1	-15.6	-5.2	0.2
O=C(Nc1ccncc1NC(=O)c1cccc([N+](=O)[O-])c1)c1cccc([N+](=O)[O-])c1	0.2	-1.6	-7.9	6.6	0.0
